# Source: PubChem BioAssay (Tox21)
# Records with an inconclusive call do not appear. Active and inactive are the calls of the source. Calls come from the whole dose curve; as a rule, active = well fitted cell-killing curve with a large enough effect in the repeat runs; inconclusive = weak or mixed curves; inactive = flat fitted curve, though single readings scatter.
# Experiment: qHTS RealTime-Glo MT Cell Viability Assay in HepG2 cells - 16 hour (AID 1224885); note: nearly all actives have a fitted effect of over 50% in size
# Conditions: RealTime-Glo luminescence; series mostly up to 76.8 µM
# Outline: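 Cells + NanoLuc/prosubstrate dispensed (600 cells/well) → 5 h at 37 C/5% CO2 → compounds in DMSO transferred → 40 h incubation at 37 C, luminescence read at 0, 8, 16, 24, 32, 40 h.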
# % is set by controls: 0 for no effect and ±100 for the full control effect.
SMILES,outcome,"activity change, negative = cytotoxic"
COc1nc(N)nc2nc[nH]c12,inactive,–
OC1OCCOC1O (configuration not stated),inactive,–
CCCCCCC1(C)CCC(=O)O1 (configuration not stated),inactive,–
C#CCN[C@@H]1CCc2ccccc21,inactive,–
CC(=O)OC1CCCCC1C(C)(C)C (configuration not stated),inactive,–
CCOc1cccc(N)c1,inactive,–
CC1(C)Oc2ccc(C#N)cc2[C@@H](N2CCCC2=O)[C@@H]1O,inactive,–
COc1ccc(CCO)cc1,inactive,–
C/C(CC(C)C)=N\O,inactive,–
[O-][n+]1cccc(/C(Cl)=N/OC[C@@H](O)CN2CCCCC2)c1,inactive,–
CC(=O)OCC(=O)Nc1cc(C#N)cc(NC(=O)COC(C)=O)c1Cl,inactive,–
CNCCS(=O)(=O)O,inactive,–
CCC(=O)CC,inactive,–
CC(=O)O[C@@H]1CC2CCC1(C)C2(C)C (some centres not stated),inactive,–
NCc1ccc(S(N)(=O)=O)cc1,inactive,–
Cn1c(=O)c2[nH]c(Br)nc2n(C)c1=O,inactive,–
CCC[C@@H]1C[C@@H](C(=O)N[C@@H]([C@H]2O[C@H](SC)[C@H](O)[C@@H](O)[C@H]2O)[C@@H](C)O)N(C)C1,inactive,–
O=Cc1cc2ccccc2o1,inactive,–
Cc1c(N)cccc1Cl,inactive,–

SMILES,outcome,"activity change, negative = cytotoxic"
Cc1ccccc1C(N)=O,inactive,–
O=C(Cn1ccnc1[N+](=O)[O-])NCc1ccccc1,inactive,–
CC(C)=CCC/C(C)=C/COC=O,inactive,–
COC(=O)c1ccccc1C(=O)O,inactive,–
CCO,inactive,–
CC(C)OC(=O)CCC(=O)OC(C)C,inactive,–
CCOc1ccccc1OCC1CNCCO1 (configuration not stated),inactive,–
CCCCCCCCCCCCCCC(=O)NC(CO)CCCCCCCCCCCCCC (configuration not stated),inactive,–
O=C(CCCCC(=O)Nc1c(I)cc(I)c(C(=O)O)c1I)Nc1c(I)cc(I)c(C(=O)O)c1I,inactive,–
CC1(C)O[C@H]2CC(=O)OC[C@]23[C@H]2CC[C@@]4(C)[C@H](c5ccoc5)OC(=O)[C@H]5O[C@]54[C@]2(C)C(=O)C[C@@H]13,inactive,–
CCCCCCCCCCCCCCCCCCOCCO,–,1.39% [at 15.8 µM] (inactive)
CC1=C(C(=O)O)N2C(=O)[C@@H](NC(=O)[C@H](N)C3=CCC=CC3)[C@H]2SC1,inactive,–
CC(=O)OC(C)=O,inactive,–
Cc1ccc(N)cc1S(=O)(=O)O,inactive,–
COC(=O)c1cccc(Cl)c1,inactive,–
CC(=O)O[Si](C)(OC(C)=O)OC(C)=O,inactive,–
CC1(C)CC(OC(=O)CCCCCCCCC(=O)OC2CC(C)(C)NC(C)(C)C2)CC(C)(C)N1,–,-0.753% [at 15.8 µM] (inactive)
CCOC(=O)CC1(C)OCC(C)O1 (configuration not stated),inactive,–
